Holding throughout (type): functional
For test [1], the system named is Plasmodium falciparum. Put plainly: GSK_TCMDC: Inhibition of Plasmodium falciparum 3D7 in whole red blood cells, using parasite LDH activity as an index of growth. Test compounds present at 2uM.
The subject of test [2] is Plasmodium falciparum. Nature of the test: GSK_TCMDC: Inhibition of Plasmodium falciparum Dd2 in whole red blood cells, using parasite LDH activity as an index of growth. Test compounds present at 2uM.
The subject of a further test is HepG2. Put plainly: GSK_TCMDC: Percent inhibition of human HepG2 cell line. Test compounds present at 10uM.

By Inhibition is commonly meant the change of the read-out against control, counted positive when it falls.

Regarding `CS(=O)(=O)c1ccc(CNCc2cccc(-c3ccc(-c4nc5cc(C(F)(F)F)ccc5[nH]4)cc3)c2)cc1.O=C(O)C(F)(F)F`, the values for the Inhibition in the test with Plasmodium falciparum [1], in the test on Plasmodium falciparum [2] and in the test with HepG2 were 100%, 96% and 31%, respectively.

In the case of `CCCCN(CCCC)CCCN(CCCN(CCCC)CCCC)c1cc(C)nc(Nc2ccc(Br)cc2)n1.O=C(O)C(=O)O`, the Inhibition came out at 99% in the test with Plasmodium falciparum [1], 98% in the test with Plasmodium falciparum [2] and 51% in the test on HepG2.

As to `CCN(CC)CC(O)Cc1c2ccc([N+](=O)[O-])cc2nc2cc(OC)c(OC)cc12` (stereo unspecified), the Inhibition in the test on Plasmodium falciparum [1] turned out to be 100%; in the test on Plasmodium falciparum [2], 37%; with HepG2, 41%.

For `CCn1c(CN2CCN(Cc3ccccc3)CC2)nc2cc(NC(=O)c3cccs3)ccc21`, the Inhibition came to 97% in the test with Plasmodium falciparum [1], 95% in the test with Plasmodium falciparum [2] and 0% in the test on HepG2.

Turning to `CCn1c(CN2CCC(C)CC2)nc2cc(NC(=O)c3cccs3)ccc21`, the Inhibition with Plasmodium falciparum [1] is 91%; in the test with Plasmodium falciparum [2] it was 95%; in the test on HepG2, 40%.

For the compound `COc1ccc(CNC(=O)c2cnc3c(O)cccc3c2Nc2cccc(NC(=O)c3ccc(Cl)c([N+](=O)[O-])c3)c2)cc1.O=C(O)C(F)(F)F`, the Inhibition in the test on Plasmodium falciparum [1] is 86%; with Plasmodium falciparum [2] it was 21%; with HepG2, 48%.

Take `COc1ccc(-c2ccc(CNCc3ccccc3)cc2)cc1S(=O)(=O)NCCN1CCCC1.O=C(O)C(F)(F)F`: the Inhibition in the test with Plasmodium falciparum [1] was 100%; in the test on Plasmodium falciparum [2], 76%; in the test with HepG2 it was 36%.

As for `COc1cc2c(cc1N1CCN(C)CC1)N(C(=O)Nc1ccc(-c3ccncc3)c(Cl)c1Cl)CC2`, the Inhibition in the test on Plasmodium falciparum [1] amounted to 100%; with Plasmodium falciparum [2], 4%; in the test with HepG2, 10%.

Consider `Cc1ccnc2nc(C(=O)Nc3cc(C(F)(F)F)ccc3N3CCCCC3)nn12`, for which the Inhibition with Plasmodium falciparum [1] is recorded as 96%; in the test with Plasmodium falciparum [2] it was 94%; in the test on HepG2, 7%.

As for `O=C(Nc1cccc(CN2CCCN(Cc3ccc(O)cc3)CC2)c1)c1ccc(Br)cc1.O=C(O)C(F)(F)F`, the Inhibition was 94% in the test on Plasmodium falciparum [1], 54% in the test with Plasmodium falciparum [2] and 19% with HepG2.

As for `COc1ccc2nccc([C@@H](O)CN3CCC(NC(=O)C(c4cc5ccccc5o4)N4CCN(c5ccccc5)CC4)CC3)c2c1` (stereo partly specified), the Inhibition with Plasmodium falciparum [1] amounted to 99%; in the test on Plasmodium falciparum [2], 99%; with HepG2, 19%.

For `COc1ccc(CNCc2ccc(-c3ccc(-c4nc5cccc(C)c5[nH]4)cc3)cc2)cc1.O=C(O)C(F)(F)F`, the values for the Inhibition with Plasmodium falciparum [1], in the test on Plasmodium falciparum [2] and in the test with HepG2 were 100%, 97% and 53%, respectively.

As for `O=C(N[C@@H](Cc1ccccc1)C(=O)NCCN1CCOCC1)c1ccc(O)c(-c2ccc(Cl)c(Cl)c2)c1`, the Inhibition with Plasmodium falciparum [1] was found to be 97%; with Plasmodium falciparum [2] it was 31%; in the test with HepG2 it was 0%.

On to `COc1ccc(CNC(=O)Nc2cc3cc(-c4ccc(CN(C)C)cc4)ccc3n3c(C)nnc23)cc1`, for which the Inhibition in the test with Plasmodium falciparum [1] came to 93%; in the test on Plasmodium falciparum [2], 80%; in the test with HepG2, 99%.

With `COc1cccc(-c2cccc(NC(=O)C3CCN(Cc4ccc(O)cc4)CC3)c2)c1`, the figures for the Inhibition with Plasmodium falciparum [1], with Plasmodium falciparum [2] and in the test with HepG2 were 97%, 97% and 9%, respectively.

For `CCCCCCCC1=NN2C(=N)C(=Cc3cc(Br)c(OCc4ccc(F)cc4)c(OCC)c3)C(=O)N=C2S1`, the figures for the Inhibition in the test with Plasmodium falciparum [1], in the test with Plasmodium falciparum [2] and in the test on HepG2 were 95%, 0% and 4%, respectively.

On to `CC(=O)Nc1ccc(OCCCCN(Cc2ccccc2C(F)(F)F)c2ccc(C#N)c(C(F)(F)F)c2)c(Cl)c1`, for which the Inhibition in the test with Plasmodium falciparum [1] is 98%; in the test on Plasmodium falciparum [2], 71%; in the test on HepG2 it was 0%.

Consider `CCN(CC)CCN(Cc1ccc(-c2ccc(C(F)(F)F)cc2)cc1)C(=O)Cn1c(CCc2cccc(F)c2F)nc(=O)c2ccc(F)cc21.O=C(O)C(O)C(O)C(=O)O`, for which the Inhibition in the test on Plasmodium falciparum [1] came out at 98%; with Plasmodium falciparum [2], 41%; in the test with HepG2, 14%.

For `Cc1cc(S(=O)(=O)N2CCCCC(c3ccc(C(F)(F)F)cc3)=N2)c(Cl)cc1Cl`, the results for the Inhibition in the test with Plasmodium falciparum [1], in the test on Plasmodium falciparum [2] and in the test on HepG2 were 97%, 97% and 17%, respectively.

`CCN(CC)c1ccccc1CNC(=O)c1cc(Cl)c(N)cc1OC`: the values for the Inhibition with Plasmodium falciparum [1], in the test on Plasmodium falciparum [2] and with HepG2 were 97%, 94% and 6%, respectively.

Turning to `CC(=O)c1ccc(-c2ccccc2)s1`, the Inhibition came to 92% with Plasmodium falciparum [1], 2% in the test on Plasmodium falciparum [2] and 0% in the test on HepG2.

In the case of `CCCCCCc1cc(OC)c(OC)cc1C(C)Nc1ccnc2cc(Cl)ccc12` (stereo unspecified), the Inhibition in the test on Plasmodium falciparum [1] is listed as 95%; in the test on Plasmodium falciparum [2], 79%; in the test with HepG2, 6%.

In the case of `COc1cc(NC(=O)N2CCc3cc(OC)c(OCCN4CCCCC4)cc32)cc(C(F)(F)F)c1.O=C(O)C(=O)O`, the Inhibition in the test with Plasmodium falciparum [1] is 93%; in the test on Plasmodium falciparum [2], 10%; in the test on HepG2, 9%.

As to `Fc1ccc2[nH]c(-c3ccc(-c4ccc(CNCCc5ccncc5)cc4)cc3)nc2c1.O=C(O)C(F)(F)F`, the Inhibition is recorded as 100% with Plasmodium falciparum [1], 97% in the test with Plasmodium falciparum [2] and 23% in the test on HepG2.

In the case of `CC(C)CCn1c(Sc2ccc(C#N)c([N+](=O)[O-])c2)nnc1-c1ccccc1Cl`, the Inhibition in the test on Plasmodium falciparum [1] is given as 93%; in the test with Plasmodium falciparum [2] it was 38%; in the test on HepG2, 20%.

For `Cn1cc(-c2ccnc3[nH]c(-c4cccc(CNC5CCC(O)CC5)c4)cc23)cn1.O=C(O)C(F)(F)F` (stereo unspecified), the Inhibition came to 95% with Plasmodium falciparum [1], 82% with Plasmodium falciparum [2] and 48% in the test on HepG2.

Consider `COc1cc2nc(NCCc3ccccc3)nc(NCc3cc(C)no3)c2cc1OC`, for which the Inhibition with Plasmodium falciparum [1] came out at 99%; with Plasmodium falciparum [2] it was 100%; in the test with HepG2, 5%.

For the origin of these results see ChEMBL document CHEMBL1157539, “Thousands of chemical starting points for antimalarial lead identification” (Nature, 2010).
